Screening results (PubChem BioAssay)
Tau ThT inhib: inhibitors of human tau fibril formation, thioflavin T binding | Potency, µM (series often up to 57.4 µM), without a hit: top-dose activity, negative = inhibition, usual class: inhibitors | 270,000 compounds, 2.1% hits | recombinant tau K18 P301L, heparin-induced fibrillization, ThT fluorescence | P10636; note: nearly all actives have a fitted effect of over 55% in size
Target sequence (P10636 561-689 P618L limits assumed): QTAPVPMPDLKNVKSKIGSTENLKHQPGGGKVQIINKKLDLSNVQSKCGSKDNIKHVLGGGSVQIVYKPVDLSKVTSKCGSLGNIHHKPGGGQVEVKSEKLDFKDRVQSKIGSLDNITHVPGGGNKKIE
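Aggregation was driven by heparin (20 uM final) acting on recombinant tau […] bearing P301L in 100 mM sodium acetate pH 7; fibrils were detected with Thioflavin T.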
TexasRed fluor: alters Texas Red total fluorescence, flagging assay interference | TRb/SRC2 Texas Red total fluorescence interference | Potency, µM (highest dose often 106 µM), inactives show at the highest dose fluorescence change, negative = quenching | 280,000 compounds, 0.29% hits | AID 1479; active = well fitted curve in either direction with a large enough effect; inconclusive = small, poorly fitted or top-dose-only effect
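Human TRβ ligand-binding domain (0.6 uM) and Texas Red SRC2 peptide (20 nM) in Tris buffer with 1 uM T3 and 5% DMSO were incubated with pinned compound for 5 hr at ambient temperature. Total fluorescence was computed as S + 2P (555/632 nm).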
Tau FP inhib: inhibitors of human tau fibril formation | K18 P301L tau heparin fibrillization, Alexa594 FP, 6 h | AID 1468 | 280,000 compounds, 0.39% hits | Potency, µM (doses to about 57.7 µM), without a hit: top-dose activity, negative = inhibition, most hits filed as inhibitors | P10636; note: nearly all actives have a fitted effect of over 55% in size
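K18 P301L tau (15 uM unlabeled/0.24 uM Alexa 594-labeled, final) + compound + heparin 20 uM final; 100 mM NaOAc pH 7; 6 hr 37 C; ThT 30 uM final added, 1 hr RT; FP ex 555/em 632 nm.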
Tau fluor cs: counter-screen for tau fibril formation inhibitors | tau K18 P301L Alexa594 fluorescence, heparin fibrillization | Potency, µM (doses to about 57.7 µM), inactives show at the highest dose activity change, negative = decrease | 280,000 compounds, 0.93% hits; note: nearly all actives have a fitted effect of over 55% in size
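Human tau K18 P301L (15 uM unlabeled, 0.24 uM Alexa 594-labeled) in 100 mM sodium acetate pH 7 with 20 uM heparin, 6 hr at 37 C. ThT 30 uM added, 1 hr ambient; Alexa 594 FP and total fluorescence read at 555/632 nm.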
TRb-SRC2 inh: disrupts binding of human TR beta to SRC2; Potency, µM (series often up to 106 µM), for the others: top-dose activity change, negative = inhibition, most hits filed as inhibitors; P10828; 280,000 compounds, 0.065% hits; TRbeta-SRC2 peptide binding, fluorescence polarization; receptor liganded with 1 µM T3;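 note: plate controls were bound peptide for no effect and peptide without receptor for full effect; nearly all actives have a fitted effect of over 50% in size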
Target sequence (P10828 whole entry, looked up): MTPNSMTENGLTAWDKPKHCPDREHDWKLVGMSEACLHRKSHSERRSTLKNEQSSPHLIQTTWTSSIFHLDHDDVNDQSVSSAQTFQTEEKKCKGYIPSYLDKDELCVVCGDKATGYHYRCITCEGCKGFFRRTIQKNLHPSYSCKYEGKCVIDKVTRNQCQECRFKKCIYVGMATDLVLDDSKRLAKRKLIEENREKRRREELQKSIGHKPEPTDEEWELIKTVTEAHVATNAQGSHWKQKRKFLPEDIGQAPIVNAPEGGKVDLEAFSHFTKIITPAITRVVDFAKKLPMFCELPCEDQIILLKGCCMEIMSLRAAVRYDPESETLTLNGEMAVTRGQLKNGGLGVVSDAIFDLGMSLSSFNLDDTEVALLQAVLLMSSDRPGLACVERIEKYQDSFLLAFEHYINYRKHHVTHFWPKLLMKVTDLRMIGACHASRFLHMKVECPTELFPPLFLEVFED
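TRb LBD 0.6 uM + Texas Red SRC2 peptide 20 nM, 1 uM T3, Tris buffer w/ 5% DMSO; compound pinned, 5 h RT; FP read ex 555/em 632; normalized to unbound and bound controls.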
Active calls of the source: *; [ ] = remark or other dose. This is a sample that favours compounds with a hit; in the whole collection about 3% have one here. Unless noted, calls come from the whole dose curve; as a rule, active = well fitted curve in the direction sought with a large enough effect; inconclusive = small, poorly fitted or top-dose-only effect, or another doubt; inactive = no such curve, though single readings can be large; an effect the other way counts as inactive or inconclusive. Unless noted, % is set by controls: 0 for no effect and ±100 for the full control effect; potency is the fitted concentration of half-maximal effect.

For O=C1c2ccccc2C(=O)C1c1ccc2ccccc2n1 the results were Tau ThT inhib 2.2µM*, TexasRed fluor -3%, Tau FP inhib 2%, Tau fluor cs -5% and TRb-SRC2 inh -9%.
CCN(CC)CC(=O)Nc1ccc2c(c1)N(C(=O)CN(CC)CC)c1ccccc1CC2 was read as Tau ThT inhib -16%, TexasRed fluor -5%, Tau FP inhib 2%, Tau fluor cs -6% and TRb-SRC2 inh 2%.
For Cc1[nH]c(=O)c(C#N)c2c1COC(C)(C)C2 the results were Tau ThT inhib -9%, TexasRed fluor -4%, Tau FP inhib -6%, Tau fluor cs -6% and TRb-SRC2 inh 1%.
`CCCCC1=CC2=C(c3ccco3)C(=O)C(C)(OC(=O)c3ccc(OC)cc3)C(=O)C2=CN1CCOC` (stereo not given) gave Tau ThT inhib inconclusive, TexasRed fluor -2%[11.2 µM], Tau FP inhib -4%[11.6 µM], Tau fluor cs -5%[11.6 µM] and TRb-SRC2 inh 1%[11.2 µM].
For Cc1nc2c(C(=O)NCCC(C)C)cnn2c(C)c1Cc1c(F)cccc1Cl the results were Tau ThT inhib -10%, TexasRed fluor 1%, Tau FP inhib 6%, Tau fluor cs -3% and TRb-SRC2 inh 0%.
CCOc1ccc(Nc2nc(C)c(NC(=O)c3cccc(OC)c3)c(Nc3ccc(OCC)cc3)n2)cc1 was read as Tau ThT inhib inconclusive, TexasRed fluor -1%, Tau FP inhib 12%, Tau fluor cs 11µM*[quencher] and TRb-SRC2 inh -2%.
Screening COc1ccc(-c2cc(C(F)(F)F)nc(SCC(=O)NCc3ccc(Cl)cc3)n2)cc1 returned Tau ThT inhib 10%, TexasRed fluor -32%, Tau FP inhib inconclusive, Tau fluor cs -9% and TRb-SRC2 inh -2%.
`O=c1oc2ccc3ccccc3c2cc1-c1nnc(Nc2ccccc2F)s1` gave Tau ThT inhib inconclusive, TexasRed fluor 2%, Tau FP inhib -18%, Tau fluor cs -27% and TRb-SRC2 inh -4%.
CSc1nnc(-c2ccccc2N=Cc2c(C)[nH]n(-c3ccc4ccccc4c3)c2=O)c(=O)[nH]1 was read as Tau ThT inhib 22µM*, TexasRed fluor -5%, Tau FP inhib -3%, Tau fluor cs -14% and TRb-SRC2 inh 2%.
Oc1ccc(/C=N/Nc2cc(N3CCCC3)nc(N3CCCC3)n2)cc1 was read as Tau ThT inhib inconclusive, TexasRed fluor -1%, Tau FP inhib 3%, Tau fluor cs 18µM*[quencher] and TRb-SRC2 inh -11%.
`O=C(O)c1ccc(N/N=C/c2ccc3nccnc3c2)cc1` gave Tau ThT inhib 3.5µM*, TexasRed fluor -28%, Tau FP inhib -4%, Tau fluor cs -19% and TRb-SRC2 inh -6%.
CC(C)(C)c1ccc(-c2nc3cc(NC(=O)c4cccc(Br)c4)ccc3o2)cc1 was read as Tau ThT inhib 6%, TexasRed fluor 0%, Tau FP inhib inconclusive, Tau fluor cs -21% and TRb-SRC2 inh -7%.
S=C(NCc1ccccc1)N1CCc2ccccc2C1 was read as Tau ThT inhib -7%, TexasRed fluor -5%, Tau FP inhib inconclusive, Tau fluor cs inconclusive and TRb-SRC2 inh -3%.
Screening COc1cc(C)ccc1OCCSc1nc2ccc(NC(C)=O)cc2s1 returned Tau ThT inhib -5%, TexasRed fluor -21%, Tau FP inhib 25µM*, Tau fluor cs inconclusive and TRb-SRC2 inh 2%.
Screening O=C(/C=C/c1cccc([N+](=O)[O-])c1)NC(=S)Nc1ccccc1C(=O)O returned Tau ThT inhib 18µM*, TexasRed fluor -3%, Tau FP inhib inconclusive, Tau fluor cs -29% and TRb-SRC2 inh -7%.
`CC(=O)c1ccc(NC(=O)CSc2nc(N)c3cc4c(nc3n2)CCCC4)cc1` gave Tau ThT inhib -18%, TexasRed fluor 89µM*[quencher], Tau FP inhib -10%, Tau fluor cs -19% and TRb-SRC2 inh -22%.
CC1=NN(c2nc(-c3ccccc3)cs2)C(=O)C1N=Nc1ccccc1 (stereo not given) was read as Tau ThT inhib 2.2µM*, TexasRed fluor -5%, Tau FP inhib 2%, Tau fluor cs inconclusive and TRb-SRC2 inh 1%.
For COc1c2c(c(C(=O)/C=C/C(C)=C/c3ccccc3)c3c1OCO3)CCN(C)C2 the results were Tau ThT inhib inconclusive, TexasRed fluor 0%, Tau FP inhib -11%, Tau fluor cs -6% and TRb-SRC2 inh 2%.
CN1CCN(c2oc(/C=C/c3ccc(F)cc3)nc2C#N)CC1 was read as Tau ThT inhib -5%, TexasRed fluor -2%, Tau FP inhib 5%, Tau fluor cs -15% and TRb-SRC2 inh -6%.
Screening Cc1cc(C)c(C(=O)/C=C/c2ccco2)c(=O)[nH]1 returned Tau ThT inhib 22µM*, TexasRed fluor 0%, Tau FP inhib inconclusive, Tau fluor cs -23% and TRb-SRC2 inh 0%.
For Cc1ccccc1C1C2=C(Nc3[nH]n(-c4ccccc4)c(=O)c31)c1ccccc1C2=O (stereo not given) the results were Tau ThT inhib 14µM*, TexasRed fluor 2%, Tau FP inhib -4%, Tau fluor cs inconclusive and TRb-SRC2 inh -5%.
For Cc1ccc2scc(N3CCN(c4ccccc4)CC3)c(=O)c2c1 the results were Tau ThT inhib 4µM*, TexasRed fluor 2%, Tau FP inhib -5%, Tau fluor cs -30% and TRb-SRC2 inh 7%.
For COc1cccc(Nc2ccc(Nc3cccc(OC)c3)nn2)c1 the results were Tau ThT inhib inconclusive, TexasRed fluor -5%, Tau FP inhib 9%, Tau fluor cs 13µM*[quencher] and TRb-SRC2 inh -2%.
For CCOC(=O)c1ccc(COC(=O)c2ccc3c(c2)-c2ccccc2C3=O)cc1 the results were Tau ThT inhib inconclusive, TexasRed fluor -2%, Tau FP inhib 2%, Tau fluor cs -25% and TRb-SRC2 inh 0%.
`COc1cc(Nc2nc(SCc3ccccc3Cl)nc3ccccc23)cc(OC)c1` gave Tau ThT inhib inconclusive, TexasRed fluor -23%, Tau FP inhib 11µM*, Tau fluor cs inconclusive and TRb-SRC2 inh 3%.
For COc1ccc(-c2cnnc(N/N=C/c3ccc(O)c(OC)c3)n2)cc1 the results were Tau ThT inhib 1.8µM*, TexasRed fluor -18%, Tau FP inhib 4%, Tau fluor cs inconclusive and TRb-SRC2 inh 16%.
For CCCCn1c(=O)c2oc3ccccc3c2n(CC(=O)Nc2cccc(Cl)c2)c1=O the results were Tau ThT inhib 11%, TexasRed fluor -2%, Tau FP inhib inconclusive, Tau fluor cs -11% and TRb-SRC2 inh 6%.
`CS(=O)(=O)N(CC(=O)NCC1CCCO1)c1cccc(Cl)c1` (stereo not given) gave Tau ThT inhib 5µM*, TexasRed fluor 2%, Tau FP inhib -3%[2.34 µM], Tau fluor cs -53% and TRb-SRC2 inh 0%.
